High-throughput results as filed in PubChem BioAssay.
T cruzi growth-1 = blocks T. cruzi growth in NIH3T3 culture; T. cruzi beta-gal in NIH3T3, GalScreen luminescence, 90 h; inhibition, % at 8.34 µM; actives 5.9% (n = 77,000); AID 624255;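 active means mean inhibition above about 93%, with at least 55% of replicates each passing it, limit read from the data, passing the limit was not always enough; inconclusive means only one of those two conditions holds; inactive means neither condition holds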
Pf Dd2 inh = blocks growth of Plasmodium falciparum Dd2 parasites; P. falciparum Dd2 growth, SYBR Green, 72 h; hits give low values; activity change, % at 10 µM; actives 2.3% (n = 94,000); AID 1159554; in the data active means activity change below about -80%; inconclusive means no clear call, values can overlap the other calls
C diff HTS = inhibitors of Clostridium difficile growth; Clostridium difficile clinical isolate growth, OD600, 24 h; hits give low values; growth activity, negative = inhibition, % at 16 µg/mL (by protocol); actives 0.25% (n = 86,000); AID 1259249;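 active means mean growth activity at or below -80% and every replicate also at or below -80%; inconclusive means mean at or below -80% but some replicate above -80%; inactive means mean growth activity above -80%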;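 further: 0% = DMSO wells and -100% = levofloxacin 16 µg/mL wells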
T cruzi growth-2 = Trypanosoma cruzi proliferation inhibition | shares compounds with T cruzi growth-1 | T. cruzi beta-gal in NIH3T3, GalScreen luminescence, 90 h | inhibition, % at 8.35 µM | actives 72% (n = 5,600) | AID 651739;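 active means mean replicate inhibition above about 95% and at least 55% of replicates individually reaching it, limit read from the data; inconclusive means only one of the two criteria is met; inactive means neither criterion is met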
T cruzi growth-3 = Trypanosoma cruzi proliferation inhibition | shares compounds with T cruzi growth-1 | T. cruzi beta-gal in NIH3T3, GalScreen luminescence, 90 h | inhibition, % at 2.09 µM | actives 21% (n = 5,600) | AID 651740;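 active means mean inhibition above about 95%, with at least 55% of replicates also reaching it, limit read from the data; inconclusive means meets just one of the two conditions; inactive means meets neither condition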;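 further: plate controls were neutral control median for no effect and positive control median for full effect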
NIH3T3 tox = kills mouse NIH/3T3 fibroblasts. NIH/3T3 viability, CellTiter-Glo ATP luminescence, 90 h. actives 14% (n = 5,600). cytotoxicity (signal decrease), % at 8.35 µM. shares compounds with T cruzi growth-1;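 active means mean signal decrease across replicates above about 35% based on untreated-well scatter, with enough replicates individually passing, limit read from the data; inconclusive means no rule stated though some were filed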;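 further: 0% = median of neutral control wells and 100% = median of positive control wells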
3T3 cytotox 2 = NIH/3T3 (mouse) viability loss; shares compounds with T cruzi growth-1; NIH/3T3 viability, CellTiter-Glo ATP luminescence, 90 h; inhibition, % at 24.9 µM; actives 56% (n = 5,600);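 active means mean loss of cell viability signal at or above a set limit, and enough replicates individually reaching it; inconclusive means meets only the mean limit or only the replicate share; inactive means meets neither condition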;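 further: 0% = median of neutral control wells and 100% = median of positive control wells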
* marks the source's active call; other numbers are inactive results; ? = inconclusive; nt = not tested or not shown; + = active, no number. This is a sample that favours compounds with a hit; in the whole collection about 6.8% have one here.

SMILES | T cruzi growth-1 | Pf Dd2 inh | C diff HTS | T cruzi growth-2 | T cruzi growth-3 | NIH3T3 tox | 3T3 cytotox 2
O=C(Cc1cccnc1)N1CCCCN2[C@H](C1)[C@H](c1ccc(C#CC3CC3)cc1)[C@@H]2CO | 33 | -15 | -3 | nt | nt | nt | nt
COC(=O)[C@@H]1[C@@H](CO)[C@@H]2Cn3c(ccc(-c4ccccc4F)c3=O)[C@H]1N2CC1CCCC1 | + | nt | -2 | 68 | 2 | 22 | 42*
O=C(Cc1ccncc1)N1CCCCN2[C@H](CO)[C@@H](c3ccc(-c4ccncc4)cc3)[C@H]2C1 | 116* | 17 | -7 | -13 | -11 | 7 | 5
CCCC#Cc1ccc([C@H]2[C@H](CO)N3CCCCN(C(=O)Cc4ccccn4)C[C@@H]23)cc1 | 49 | -17 | -11 | nt | nt | nt | nt
COC(=O)[C@@H]1[C@@H](CO)[C@@H]2Cn3c(ccc(C4=CCCCC4)c3=O)[C@H]1N2Cc1ccccn1 | 95 | 10 | 2 | nt | nt | nt | nt
CN(C)CC#Cc1ccc([C@@H]2[C@@H](CO)N3CCCCN(C(=O)Cc4ccccn4)C[C@H]23)cc1 | 114* | -16 | 17 | 48 | 15 | 16 | 1
N#Cc1cccc(-c2ccc([C@H]3[C@@H](CO)N4CCCCN(C(=O)Cc5ccccc5)C[C@@H]34)cc2)c1 | 110* | 30 | 0 | 103* | 77 | -5 | 0
CCCN1[C@@H]2c3ccc(-c4cccc(C(=O)N(C)C)c4)c(=O)n3C[C@H]1[C@H](CO)[C@H]2C(=O)OC | -14 | nt | -11 | nt | nt | nt | nt
COC(=O)[C@H]1[C@H](CO)[C@H]2Cn3c(ccc(-c4ccccc4)c3=O)[C@@H]1N2CC1CCCC1 | nt | -8 | -13 | nt | nt | nt | nt
CCCC#Cc1ccc([C@@H]2[C@@H](CO)N3CCCCN(C(=O)Cc4ccccn4)C[C@@H]23)cc1 | 110* | -55 | -5 | ? | 57 | 22 | 13
O=C(O)[C@@H]1[C@@H](CO)[C@@H]2Cn3c(ccc(-c4ccc(F)cc4)c3=O)[C@H]1N2CC1CCCCC1 | 15 | nt | 4 | nt | nt | nt | nt
COC(=O)[C@H]1[C@H](CO)[C@H]2Cn3c(ccc(-c4cccc(F)c4)c3=O)[C@@H]1N2Cc1cccnc1 | -6 | 7 | -1 | nt | nt | nt | nt
CC=Cc1ccc2n(c1=O)C[C@H]1[C@H](CO)[C@@H](C(=O)N(C)C)[C@@H]2N1C (mixture of isomers) | 13 | nt | 6 | nt | nt | nt | nt
COC(=O)[C@H]1[C@H](CO)[C@H]2Cn3c(ccc(-c4ccccc4OC)c3=O)[C@@H]1N2Cc1ccccc1 | -13 | nt | 0 | nt | nt | nt | nt
O=C(Cc1ccccc1)N1CCCCN2[C@H](C1)[C@H](c1ccc(-c3ccccc3)cc1)[C@@H]2CO | 41 | 6 | 50 | nt | nt | nt | nt
COC(=O)[C@@H]1[C@@H](CO)[C@@H]2Cn3c(ccc(-c4ccccc4F)c3=O)[C@H]1N2Cc1cccnc1 | 2 | -9 | -3 | nt | nt | nt | nt
COc1ccc(C#Cc2ccc([C@@H]3[C@@H](CO)N4CCCCN(C(=O)Cc5ccncc5)C[C@H]34)cc2)cc1 | 111* | -51 | 1 | 107* | 81 | 31 | 106*
O=C(Cc1ccccn1)N1CCCCN2[C@H](C1)[C@@H](c1ccc(C#Cc3ccccc3)cc1)[C@@H]2CO | 99* | -56 | -18 | 105* | 51 | 41* | 104*
O=C(Cc1ccccn1)N1CCCCN2[C@H](CO)[C@@H](c3ccc(Br)cc3)[C@H]2C1 | 105* | 19 | -9 | -3 | -14 | 4 | -1
COc1ccc(C#Cc2ccc([C@H]3[C@@H](CO)N4CCCCN(C(=O)Cc5ccccc5)C[C@@H]34)cc2)cc1 | 87 | -34 | -1 | nt | nt | nt | nt
COc1ccc(-c2ccc([C@@H]3[C@@H](CO)N4CCCCN(C(=O)Cc5ccncc5)C[C@@H]34)cc2)cc1 | 52 | -55 | -5 | nt | nt | nt | nt
O=C(C1CC1)N1C[C@@H]2N[C@H](C1)[C@@H]2c1ccc(-c2ccncc2)cc1 | nt | -79 | -6 | nt | nt | nt | nt
CN(C)CC#Cc1ccc([C@@H]2[C@H](CO)N3CCCCN(C(=O)Cc4ccccn4)C[C@@H]23)cc1 | 114* | 4 | 27 | 15 | 24 | -1 | 6
N#Cc1ccc(-c2ccc([C@H]3[C@H]4CN(C(=O)Cc5ccccc5)CCCCN4[C@H]3CO)cc2)cc1 | 46 | 26 | 1 | nt | nt | nt | nt
